These results are taken from PubChem BioAssay (NCATS).

Records with an inconclusive call do not appear. Unmarked numbers belong to inactive results. Active and inactive are the calls of the source. The call rests on the fitted dose curve; in most records, active means well fitted curve in the direction sought with a large enough effect; inconclusive means small, poorly fitted or top-dose-only effect, or another doubt; inactive means no such curve, though single readings can be large; an effect the other way counts as inactive or inconclusive.

In one test the test system is HeLa. Put plainly: Primary qHTS to identify gynecologic anti-cancer compounds using libraries of approved drugs and bioactive compounds (AID 1345084). Further: nearly all actives have a fitted effect of over 55% in size. The settings on record: Gynecologic cancer cell panel viability, ATPlite luminescence, 48 h; series mostly up to 57.5 µM. In outline:
(§1)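 In this quantitative HTS, cell killing is estimated from loss of ATP-dependent luciferase light. Cells see five compound concentrations over a 48 h exposure.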
In general terms: In qHTS, concentration-response curves come from the screen itself.

Another test has as its system Hek293T. The description is as above. The settings on record: Gynecologic cancer cell panel viability, ATPlite luminescence, 48 h, control line for the selectivity index; series mostly up to 57.5 µM. In outline:
as §1

Another test deals with JEG-3. The test is described as above. Particulars: Gynecologic cancer cell panel viability, ATPlite luminescence, 48 h; series mostly up to 57.5 µM. In outline: as §1
For a further test, the system named is OV90. Described as above. The settings on record: Gynecologic cancer cell panel viability, ATPlite luminescence, 48 h; series mostly up to 57.5 µM. In short, it runs like this: as §1
(In general: ATP-based viability assays read luminescence as a measure of living cells.)

For the next test, the system named is PA-1. The test is described as above. The settings on record: Gynecologic cancer cell panel viability, ATPlite luminescence, 48 h; series mostly up to 57.5 µM. In outline: as §1
The subject of another test is SKOV3. Described as above. The settings on record: Gynecologic cancer cell panel viability, ATPlite luminescence, 48 h; series mostly up to 57.5 µM. In outline: as §1
For another test, the system named is Tov-21-G. The test is described as above. The settings on record: Gynecologic cancer cell panel viability, ATPlite luminescence, 48 h; series mostly up to 57.5 µM. In short, it runs like this: as §1
In a further test the test system is Tov112D. Described as above. The settings on record: Gynecologic cancer cell panel viability, ATPlite luminescence, 48 h; series mostly up to 57.5 µM. In short, it runs like this:
as §1

Test [1] can be described thus: Drug repurposing screens with cells derived from glioblastoma tumor samples (AID 1345199). Further: nearly all actives have a fitted effect of over 40% in size. Further: potency means the concentration at half of the fitted maximal effect. Particulars: GBM patient neurospheres viability, ATP luminescence, 48 h. In short, it runs like this: (§2)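 Four patient lines of CD133+ GBM neurospheres were screened at several concentrations; hits were retested in those lines plus three slower-growing GBM lines, using 48-hour treatment and ATP-based viability.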

In another test the test system is astro. Described as above. The settings on record: viability, ATP luminescence, 48 h; series mostly up to 45.9 µM. In outline: as §2
Where [2] appears, read: at 45.9 µM (top of the series), tumour line B.
Setting [3] is: at 45.9 µM (top of the series), tumour line D.
Setting [4] is: at 46 µM (top of the series), tumour line A.
The mark [5] stands for this setting: at 46.1 µM (top of the series), tumour line C.
On the % scale 0 is the no-effect control and ±100 the full control effect.

In the case of `CCCCC/C(C=O)=C\c1ccccc1`, the Potency entry in the test on HeLa, in the test on Hek293T, in the test on JEG-3, in the test with OV90, in the test with PA-1 and with SKOV3 was “inactive” in each case. Moreover, the Potency entry in the test on Tov-21-G, in the test on Tov112D and in the test with astro was “inactive” in each case. The activity, negative = cell killing was -2.87% in test [1] (setting [2]), -16.9% in test [1] (setting [3]), -24.2% in [1] (setting [4]) and -7.86% in [1] (setting [5]).

For `Cc1cc(O)cc2c1O[C@](C)(CCC[C@H](C)CCC[C@H](C)CCCC(C)C)CC2`, the Potency result in the test with HeLa, with Hek293T, with JEG-3, with OV90, with PA-1 and in the test with SKOV3 was “inactive” in each case. The Potency result with Tov-21-G, with Tov112D and with astro was “inactive” in each case. Also, the activity, negative = cell killing in [1] (setting [5]) was -14.5%. Further, the Potency is 5.01 µM (active) in test [1] (tumour line A), 17.8 µM (active) in test [1] (tumour line B) and 35.5 µM (active) in [1] (tumour line D).

In the case of `CC(=O)NC(Cc1ccccc1)C(=O)O` (stereo unspecified), the Potency result in the test on HeLa, with Hek293T, in the test on JEG-3, in the test on OV90, with PA-1 and in the test with SKOV3 was “inactive” each time. Further, the Potency result in the test with Tov-21-G, in the test with Tov112D and in the test with astro was “inactive” throughout. Besides, the activity, negative = cell killing in [1] (setting [2]) was -12.3%; in test [1] (setting [3]), -6.53%; in test [1] (setting [4]) it was -20.1%; in test [1] (setting [5]), -23.9%.

Regarding `CCCCN1CCCC[C@H]1C(=O)Nc1c(C)cccc1C`, the Potency result in the test with HeLa, in the test on Hek293T, in the test on JEG-3, with OV90, in the test on PA-1 and with SKOV3 was “inactive” in each case. Besides, the Potency entry with Tov-21-G, in the test with Tov112D and in the test with astro was “inactive” each time. Also, the activity, negative = cell killing was -6.49% in test [1] (setting [2]), -12.7% in test [1] (setting [3]), -27.7% in test [1] (setting [4]) and 5.13% in test [1] (setting [5]).

For the molecule `C[C@@H](O)[C@H](N)C(=O)O`, the Potency result with HeLa, with Hek293T, with JEG-3, in the test on OV90, in the test with PA-1 and with SKOV3 was “inactive” throughout. Also, the Potency entry in the test with Tov-21-G, in the test with Tov112D and in the test on astro was “inactive” throughout. Also, the activity, negative = cell killing in [1] (setting [2]) was -15.7%; in [1] (setting [3]), -16.8%; in [1] (setting [4]) it was -29.7%; in test [1] (setting [5]), 2.15%.

On to `N[C@H]1C(O)O[C@H](CO)[C@@H](O)[C@@H]1O` (stereo partly specified), for which the Potency entry in the test on HeLa, with Hek293T, with JEG-3, with OV90, in the test on PA-1 and in the test with SKOV3 was “inactive” in each case. Also, the Potency result with Tov-21-G, in the test with Tov112D and in the test with astro was “inactive” throughout. Also, the activity, negative = cell killing in test [1] (setting [2]) is -5.64%; in [1] (setting [3]), 4.44%; in test [1] (setting [4]) it was -25.4%; in test [1] (setting [5]), -6.46%.

With `OCC(O)CN1CCN(c2ccccc2)CC1` (stereo unspecified), the Potency result in the test with HeLa, in the test on Hek293T, in the test with JEG-3, in the test with OV90, in the test with PA-1 and with SKOV3 was “inactive” throughout. In addition, the Potency result in the test with Tov-21-G, in the test on Tov112D and in the test with astro was “inactive” each time. The activity, negative = cell killing in test [1] (setting [2]) is -18.5%; in test [1] (setting [3]), -7.12%; in [1] (setting [5]) it was -25.1%.

For `Nc1nc2c(ncn2CCC(CO)CO)c(=O)[nH]1`, the Potency entry in the test with HeLa, with Hek293T, in the test with JEG-3, in the test on OV90, with PA-1 and in the test on SKOV3 was “inactive” in each case. The Potency result with Tov-21-G, in the test with Tov112D and in the test on astro was “inactive” in each case. The activity, negative = cell killing is -8.7% in test [1] (setting [2]), 3.63% in test [1] (setting [3]) and -21.6% in [1] (setting [5]).

With `O=C(O)COc1nn(Cc2ccccc2)c2ccccc12`, the Potency entry in the test on HeLa, in the test with Hek293T, in the test on JEG-3, with OV90, with PA-1 and in the test on SKOV3 was “inactive” throughout. Moreover, the Potency result in the test with Tov-21-G, in the test on Tov112D and in the test with astro was “inactive” each time. For the same molecule, the activity, negative = cell killing in test [1] (setting [2]) is 0.429%; in [1] (setting [3]), -3.69%; in test [1] (setting [5]), -16.4%.

Consider `O=C(O)[C@H](O)c1ccccc1`, for which the Potency result in the test on HeLa, in the test on Hek293T, in the test on JEG-3, in the test with OV90, in the test with PA-1 and in the test on SKOV3 was “inactive” each time. The Potency result in the test on Tov-21-G, with Tov112D and with astro was “inactive” throughout. Besides, the values for the activity, negative = cell killing in [1] (setting [2]), in test [1] (setting [3]) and in [1] (setting [5]) were -2.7%, 3.57% and 1.65%, respectively.

In the case of `CC1(C)[C@@H]2CC[C@@]1(C)C(=O)C2`, the Potency entry in the test with HeLa, with Hek293T, in the test on JEG-3, in the test with OV90, with PA-1 and in the test on SKOV3 was “inactive” in each case. The Potency result in the test with Tov-21-G, in the test on Tov112D and in the test on astro was “inactive” throughout. In addition, the activity, negative = cell killing in test [1] (setting [2]) is -26.7%; in test [1] (setting [3]), -2.76%; in test [1] (setting [5]), -20.2%.

On to `O=c1cc[nH]c(=S)[nH]1`, for which the Potency result in the test with HeLa, in the test with Hek293T, in the test on JEG-3, with OV90, in the test with PA-1 and with SKOV3 was “inactive” in each case. Further, the Potency entry in the test on Tov-21-G, in the test with Tov112D and in the test on astro was “inactive” throughout. The values for the activity, negative = cell killing in test [1] (setting [2]), in [1] (setting [3]) and in test [1] (setting [5]) were -6.45%, -10.9% and -27.1%, respectively.

For the molecule `CCOC(=O)[C@H](CCc1ccccc1)N[C@@H](C)C(=O)N1C(=O)N(C)C[C@H]1C(=O)O`, the Potency result with HeLa, in the test on Hek293T, in the test on JEG-3, with OV90, in the test on PA-1 and in the test on SKOV3 was “inactive” in each case. In addition, the Potency result in the test on Tov-21-G, in the test on Tov112D and with astro was “inactive” throughout. For the same molecule, the activity, negative = cell killing in test [1] (setting [2]) was -4.44%; in test [1] (setting [3]) it was -4.75%; in test [1] (setting [4]), -37.7%.

For the molecule `NCCNCCNCCNCCN`, the activity change, negative = cytotoxicity with HeLa is 8.61% [at 11.6 µM]; in the test on Hek293T it was -2.17% [at 11.6 µM]; in the test with JEG-3, -3.13% [at 11.6 µM]; in the test with OV90, 8.86% [at 11.6 µM]; with PA-1, 20.4% [at 11.6 µM]; with SKOV3, 0% [at 11.6 µM]. The figures for the activity change, negative = cytotoxicity with Tov-21-G and with Tov112D were -0.438% [at 11.6 µM] and 0.19% [at 11.6 µM], respectively. In addition, the activity, negative = cell killing is -23.1% in test [1] (setting [2]), -12.1% in test [1] (setting [3]) and 1.79% in test [1] (setting [5]). For the same molecule, in the test with astro, the Potency entry is “inactive”.

Consider `CC[C@@]1(c2ccccc2)NC(=O)N(C)C1=O`, for which the Potency entry in the test with HeLa, with Hek293T, in the test with JEG-3, in the test on OV90, with PA-1 and with SKOV3 was “inactive” throughout. The Potency result with Tov-21-G, with Tov112D and with astro was “inactive” throughout. Besides, the activity, negative = cell killing in test [1] (setting [2]) was -13.7%; in [1] (setting [3]), -9.17%; in test [1] (setting [5]), 9.18%.
